Results taken from PubChem BioAssay (EPA / NIEHS).
Records with an inconclusive call do not appear. Calls of active or inactive are those of the source. How the source made its calls: active means hit-call score of the fitted dose curve at least 0.9, where 1 is the maximum; inconclusive means response in the unintended direction; inactive means score below 0.9.

Tests used:
rat CYP3A1, gene 25642 = test: NVS_ADME_rCYP3A1: NovaScreen (NVS) CYP450-related Enzyme Activity (ADME) Assay for rat CYP3A1 (AID 2283126)
In short: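 Compounds went first at 10 uM duplicate, then to series with 20 uM maximum. Fluorescence from substrate turnover by the recombinant enzyme was measured 0.5 h post-dosing, inhibition scored against acetonitrile vehicle.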

[1] = biological target: rat CYP3A2, Cyp3a2 (gene 266682) (UniProt P05183); test: NVS_ADME_rCYP3A2: NovaScreen (NVS) CYP450-related Enzyme Activity (ADME) Assay for rat CYP3A2 (AID 2283128)
rat CYP3A2, Cyp3a2 (gene 266682), sequence (P05183 whole entry, looked up): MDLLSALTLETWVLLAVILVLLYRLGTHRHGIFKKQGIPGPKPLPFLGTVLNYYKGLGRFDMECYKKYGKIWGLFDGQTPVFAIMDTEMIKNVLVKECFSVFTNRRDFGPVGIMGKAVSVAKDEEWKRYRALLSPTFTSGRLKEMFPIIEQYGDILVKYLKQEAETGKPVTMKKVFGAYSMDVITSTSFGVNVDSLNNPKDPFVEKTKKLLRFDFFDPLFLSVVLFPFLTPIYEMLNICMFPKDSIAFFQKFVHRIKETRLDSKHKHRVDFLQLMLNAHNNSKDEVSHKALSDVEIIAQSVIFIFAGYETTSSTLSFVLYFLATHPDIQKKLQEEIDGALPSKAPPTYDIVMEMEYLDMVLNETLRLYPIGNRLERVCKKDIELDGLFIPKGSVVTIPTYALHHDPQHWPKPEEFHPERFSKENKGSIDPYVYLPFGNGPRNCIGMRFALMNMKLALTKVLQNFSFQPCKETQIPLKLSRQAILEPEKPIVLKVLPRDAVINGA
In short: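 Fluorescence readout of extracted rat CYP3A2 activity 0.5 h post-dose, acetonitrile as negative control. Single-point testing in duplicate at 10 uM, followed by concentration series to a 20 uM maximum for actives.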

[2] = biological target: human Casein Kinase 2- alpha 2 beta 2 (CK2a2b2), CSNK2A1 (gene 1457) (UniProt P68400); test: NVS_ENZ_hCK2a2b2: NovaScreen (NVS) Enzymatic Assay for human Casein Kinase 2- alpha 2 beta 2 (CK2a2b2) (AID 2283147)
human Casein Kinase 2- alpha 2 beta 2 (CK2a2b2), CSNK2A1 (gene 1457), sequence (P68400 whole entry, looked up): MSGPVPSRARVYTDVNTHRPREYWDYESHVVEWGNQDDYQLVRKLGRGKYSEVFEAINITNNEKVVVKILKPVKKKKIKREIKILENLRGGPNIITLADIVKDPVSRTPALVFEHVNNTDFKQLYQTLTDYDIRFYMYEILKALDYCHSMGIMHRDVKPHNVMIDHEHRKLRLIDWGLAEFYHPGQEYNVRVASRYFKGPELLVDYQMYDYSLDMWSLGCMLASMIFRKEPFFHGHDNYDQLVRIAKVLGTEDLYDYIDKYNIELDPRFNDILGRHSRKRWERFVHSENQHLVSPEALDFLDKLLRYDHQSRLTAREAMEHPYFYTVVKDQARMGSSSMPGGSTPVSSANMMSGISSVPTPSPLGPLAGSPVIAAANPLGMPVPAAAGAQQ
In short: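 Compounds were first screened in duplicate at 25 uM, and those passing the threshold were re-tested in concentration series up to a 50 uM maximum. Kinase activity of recombinant human CK2 α2β2 was measured 1 h after dosing by fluorescent substrate/product mobility-shift separation.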

[3] = biological target: human Ephrin type-A Receptor 2 (EphA2), EPHA2 (gene 1969) (UniProt P29317); test: NVS_ENZ_hEphA2: NovaScreen (NVS) Enzymatic Assay for human Ephrin type-A Receptor 2 (EphA2) (AID 2283155)
human Ephrin type-A Receptor 2 (EphA2), EPHA2 (gene 1969), sequence (P29317 whole entry, looked up): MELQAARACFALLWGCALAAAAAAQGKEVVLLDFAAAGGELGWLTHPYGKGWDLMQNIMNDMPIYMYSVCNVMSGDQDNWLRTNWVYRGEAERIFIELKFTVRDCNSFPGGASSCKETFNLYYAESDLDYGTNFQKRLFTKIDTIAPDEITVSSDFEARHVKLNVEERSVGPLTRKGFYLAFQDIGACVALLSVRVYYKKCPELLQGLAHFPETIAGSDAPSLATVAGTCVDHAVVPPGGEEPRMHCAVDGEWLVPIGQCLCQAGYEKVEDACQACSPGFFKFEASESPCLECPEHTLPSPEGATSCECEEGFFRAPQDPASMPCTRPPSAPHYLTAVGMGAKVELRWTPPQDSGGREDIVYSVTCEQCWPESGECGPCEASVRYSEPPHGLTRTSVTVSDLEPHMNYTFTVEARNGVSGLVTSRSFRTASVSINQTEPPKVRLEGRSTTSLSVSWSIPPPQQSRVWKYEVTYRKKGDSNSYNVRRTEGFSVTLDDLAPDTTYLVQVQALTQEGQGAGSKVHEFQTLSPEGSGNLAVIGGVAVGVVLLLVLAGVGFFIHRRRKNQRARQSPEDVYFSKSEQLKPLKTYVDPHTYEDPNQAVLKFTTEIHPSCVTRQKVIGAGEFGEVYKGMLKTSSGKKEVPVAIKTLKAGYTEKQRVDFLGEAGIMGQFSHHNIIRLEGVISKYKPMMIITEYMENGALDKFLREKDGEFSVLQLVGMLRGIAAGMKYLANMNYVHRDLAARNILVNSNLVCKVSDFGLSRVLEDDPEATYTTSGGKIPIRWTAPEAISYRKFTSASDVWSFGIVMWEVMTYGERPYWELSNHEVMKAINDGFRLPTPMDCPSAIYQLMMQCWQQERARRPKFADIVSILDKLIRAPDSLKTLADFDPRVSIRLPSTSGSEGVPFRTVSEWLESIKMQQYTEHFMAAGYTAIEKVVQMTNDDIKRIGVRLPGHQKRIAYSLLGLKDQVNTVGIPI
In short: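 Enzyme activity of recombinant EphA2 read by fluorescence after mobility-shift separation, 1 h after dosing. Chemicals first tested at 25 uM (duplicate); those passing threshold run as concentration series, top 50 uM, single replicate, relative to DMSO.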

[4] = biological target: human Elastase, ELANE (gene 1991) (UniProt P08246); test: NVS_ENZ_hElastase: NovaScreen (NVS) Enzymatic Assay for human Elastase (AID 2283153)
human Elastase, ELANE (gene 1991), sequence (P08246 whole entry, looked up): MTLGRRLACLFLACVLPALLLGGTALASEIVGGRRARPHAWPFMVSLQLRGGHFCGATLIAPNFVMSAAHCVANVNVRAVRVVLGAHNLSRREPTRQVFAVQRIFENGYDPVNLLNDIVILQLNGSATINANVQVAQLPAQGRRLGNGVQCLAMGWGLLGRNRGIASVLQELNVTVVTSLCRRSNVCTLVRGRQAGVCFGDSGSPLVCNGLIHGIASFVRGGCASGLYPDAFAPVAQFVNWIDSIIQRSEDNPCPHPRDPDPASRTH
In short: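 Concentration-response to 50 uM max, run singly for chemicals passing a threshold (e.g., 30% inhibition) in a duplicate 25 uM single-point screen. Neutrophil-derived human elastase, absorbance read-out of enzyme activity at 1.5 h; DMSO baseline.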

[5] = biological target: human Acetylcholinesterase (AChE), ACHE (gene 43) (UniProt P22303); test: NVS_ENZ_hAChE: NovaScreen (NVS) Enzymatic Assay for human Acetylcholinesterase (AChE) (AID 2283129)
human Acetylcholinesterase (AChE), ACHE (gene 43), sequence (P22303 whole entry, looked up): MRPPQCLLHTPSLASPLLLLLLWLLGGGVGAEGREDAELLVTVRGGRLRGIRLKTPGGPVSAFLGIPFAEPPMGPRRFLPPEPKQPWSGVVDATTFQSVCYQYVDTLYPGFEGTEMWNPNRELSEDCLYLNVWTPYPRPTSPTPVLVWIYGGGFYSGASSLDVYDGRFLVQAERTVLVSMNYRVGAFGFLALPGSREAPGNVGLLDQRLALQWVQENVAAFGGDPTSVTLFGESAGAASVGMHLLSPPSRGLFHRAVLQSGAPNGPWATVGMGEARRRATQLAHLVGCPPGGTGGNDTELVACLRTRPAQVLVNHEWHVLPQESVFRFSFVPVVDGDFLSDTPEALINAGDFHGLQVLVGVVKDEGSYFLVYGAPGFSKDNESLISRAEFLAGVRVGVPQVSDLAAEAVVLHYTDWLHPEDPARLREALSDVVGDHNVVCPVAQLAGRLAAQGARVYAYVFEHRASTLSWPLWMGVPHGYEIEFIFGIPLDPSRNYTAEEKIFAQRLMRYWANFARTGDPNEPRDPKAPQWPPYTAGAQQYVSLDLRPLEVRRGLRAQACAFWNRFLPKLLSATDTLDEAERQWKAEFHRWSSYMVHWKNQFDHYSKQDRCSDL
In short: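 Actives from a duplicate single-point screen (25 uM) were followed up in concentration series. Enzyme activity read by absorbance (colorimetric) 0.33 hour after dosing, cell-free, normalized to DMSO, with loss of signal scored.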

Caspase-1 (Homo sapiens) = Caspase-1 (Homo sapiens) (UniProt P29466); test: NVS_ENZ_hCASP1: NovaScreen (NVS) Enzymatic Assay for human Caspase 1 (CASP1) (AID 2283132)
Caspase-1 (Homo sapiens), sequence (P29466 whole entry, looked up): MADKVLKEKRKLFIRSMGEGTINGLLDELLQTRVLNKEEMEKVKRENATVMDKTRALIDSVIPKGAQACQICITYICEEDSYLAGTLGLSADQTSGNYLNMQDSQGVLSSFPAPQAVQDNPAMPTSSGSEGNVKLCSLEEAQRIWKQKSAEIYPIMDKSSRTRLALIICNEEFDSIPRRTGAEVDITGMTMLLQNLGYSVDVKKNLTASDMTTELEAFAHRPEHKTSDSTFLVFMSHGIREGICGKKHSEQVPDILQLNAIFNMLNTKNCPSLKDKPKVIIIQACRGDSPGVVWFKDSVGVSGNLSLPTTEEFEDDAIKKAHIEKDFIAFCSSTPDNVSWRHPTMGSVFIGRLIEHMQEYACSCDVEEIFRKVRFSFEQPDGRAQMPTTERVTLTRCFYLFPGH
In short: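 Compounds were first tested in duplicate at 25 uM, with follow-up concentration series up to 50 uM. The bacterially expressed enzyme was read by fluorescence at 1 h post-dosing. Signal loss versus DMSO baseline indicates reduced enzyme activity.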

[6] = biological target: human Beta-secretase (BACE), BACE1 (gene 23621) (UniProt P56817); test: NVS_ENZ_hBACE: NovaScreen (NVS) Enzymatic Assay for human Beta-secretase (BACE) (AID 2283140);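 further: hits are inhibitors that reduce fluorescent substrate signal versus DMSO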
human Beta-secretase (BACE), BACE1 (gene 23621), sequence (P56817 whole entry, looked up): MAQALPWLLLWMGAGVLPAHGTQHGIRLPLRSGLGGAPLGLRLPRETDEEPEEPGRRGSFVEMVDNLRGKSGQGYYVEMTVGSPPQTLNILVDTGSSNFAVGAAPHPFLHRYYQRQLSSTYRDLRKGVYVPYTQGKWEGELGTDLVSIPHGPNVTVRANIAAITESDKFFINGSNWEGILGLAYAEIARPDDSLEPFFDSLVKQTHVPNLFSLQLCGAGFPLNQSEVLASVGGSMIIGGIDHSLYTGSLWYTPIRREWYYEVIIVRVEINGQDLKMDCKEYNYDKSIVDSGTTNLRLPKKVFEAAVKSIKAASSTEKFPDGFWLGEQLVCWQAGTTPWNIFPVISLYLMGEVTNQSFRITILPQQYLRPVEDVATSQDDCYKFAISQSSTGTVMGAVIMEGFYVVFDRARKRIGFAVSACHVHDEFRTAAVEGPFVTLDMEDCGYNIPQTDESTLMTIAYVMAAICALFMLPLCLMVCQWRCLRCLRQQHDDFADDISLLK
In short: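 SF9-expressed enzyme, cell-free; fluorescent substrate readout after 1 h. Screened at 25 uM single concentration, duplicate; hits retested in concentration series. Activity relative to DMSO baseline, loss-of-signal.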

[7] = biological target: human Colony Stimulating Factor 1 Receptor (CSF1R), CSF1R (gene 1436) (UniProt P07333); test: NVS_ENZ_hCSF1R: NovaScreen (NVS) Enzymatic Assay for human Colony Stimulating Factor 1 Receptor (CSF1R) (AID 2283150)
human Colony Stimulating Factor 1 Receptor (CSF1R), CSF1R (gene 1436), sequence (P07333 whole entry, looked up): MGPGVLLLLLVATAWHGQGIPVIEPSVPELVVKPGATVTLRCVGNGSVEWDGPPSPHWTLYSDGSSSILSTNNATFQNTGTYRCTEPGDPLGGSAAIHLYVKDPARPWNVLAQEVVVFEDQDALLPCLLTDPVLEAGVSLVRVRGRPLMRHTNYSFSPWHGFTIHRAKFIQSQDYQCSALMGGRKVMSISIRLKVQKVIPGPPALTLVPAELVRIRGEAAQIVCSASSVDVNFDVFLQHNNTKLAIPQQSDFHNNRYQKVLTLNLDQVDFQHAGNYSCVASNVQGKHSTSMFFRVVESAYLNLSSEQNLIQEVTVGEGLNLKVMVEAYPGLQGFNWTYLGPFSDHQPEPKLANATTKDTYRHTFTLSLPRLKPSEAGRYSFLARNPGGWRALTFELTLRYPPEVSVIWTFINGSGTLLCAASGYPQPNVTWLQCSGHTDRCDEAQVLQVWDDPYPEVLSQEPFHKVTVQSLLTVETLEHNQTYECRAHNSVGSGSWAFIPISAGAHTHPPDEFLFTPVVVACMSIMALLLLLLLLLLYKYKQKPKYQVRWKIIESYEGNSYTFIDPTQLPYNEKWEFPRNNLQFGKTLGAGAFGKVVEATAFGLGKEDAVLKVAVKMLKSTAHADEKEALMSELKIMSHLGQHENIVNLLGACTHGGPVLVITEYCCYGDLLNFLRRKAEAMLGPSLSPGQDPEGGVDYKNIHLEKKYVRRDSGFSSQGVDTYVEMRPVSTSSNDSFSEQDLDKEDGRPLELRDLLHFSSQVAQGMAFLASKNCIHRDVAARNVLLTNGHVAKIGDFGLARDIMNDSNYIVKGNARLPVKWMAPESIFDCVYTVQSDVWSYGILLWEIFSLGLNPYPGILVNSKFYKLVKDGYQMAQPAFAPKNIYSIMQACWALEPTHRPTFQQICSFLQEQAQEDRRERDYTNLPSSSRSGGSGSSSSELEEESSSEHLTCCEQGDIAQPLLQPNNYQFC
In short: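 Compounds screened in duplicate at 25 uM, then concentration-response (top 50 uM) for those passing threshold such as 30% inhibition; recombinant CSF1R activity measured 1 h post-dosing via fluorescent substrate/product mobility-shift separation, loss of signal versus DMSO.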

[8] = biological target: human Caspase 4 (CASP4), CASP4 (gene 837) (UniProt P49662); test: NVS_ENZ_hCASP4: NovaScreen (NVS) Enzymatic Assay for human Caspase 4 (CASP4) (AID 2283143)
human Caspase 4 (CASP4), CASP4 (gene 837), sequence (P49662 whole entry, looked up): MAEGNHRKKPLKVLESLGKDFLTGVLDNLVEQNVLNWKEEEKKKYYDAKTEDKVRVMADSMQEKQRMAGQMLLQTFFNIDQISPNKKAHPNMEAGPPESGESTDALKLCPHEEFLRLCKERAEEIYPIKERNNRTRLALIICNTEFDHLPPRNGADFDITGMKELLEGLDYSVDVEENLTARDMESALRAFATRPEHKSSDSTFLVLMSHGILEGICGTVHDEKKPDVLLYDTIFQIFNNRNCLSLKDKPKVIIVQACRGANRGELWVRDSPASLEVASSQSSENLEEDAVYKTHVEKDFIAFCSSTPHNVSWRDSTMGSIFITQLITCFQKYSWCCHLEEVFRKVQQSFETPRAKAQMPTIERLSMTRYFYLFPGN
In short: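 Compounds were first tested in duplicate at 25 uM, and hits were titrated singly to a 50 uM maximum. Recombinant protease from E. coli was read by fluorescence 2 h post-dose, and activity loss was fitted against the DMSO baseline.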

Q: How did the AC50 (rat CYP3A1, gene 25642) turn out when CC1(C)CCC(=Cc2ccc(Cl)cc2)C1(O)Cn1cncn1 (stereo not drawn) was run?
A: The AC50 was 0.0126 µM (active).

Q: What about the AC50 [1] of the same compound?
A: The AC50 was 0.225 µM (active).

Q: Clc1nc(Cl)nc(Nc2ccccc2Cl)n1 was tested. Which outcome (rat CYP3A1, gene 25642) did it give?
A: Its outcome is “inactive”.

Q: What about the AC50 [2] of the same compound?
A: The AC50 was 15.8 µM (active).

Q: And the outcome [3]?
A: Its outcome is “inactive”.

Q: For CCOP(=O)(OCC)Oc1nc(Cl)c(Cl)cc1Cl, which AC50 (rat CYP3A1, gene 25642) is on record?
A: Its AC50 is 7.93 µM (active).

Q: And the AC50 [4]?
A: Its AC50 is 14.4 µM (active).

Q: COP(=S)(OC)SCn1nnc2ccccc2c1=O was tested. Which AC50 (rat CYP3A1, gene 25642) did it give?
A: The AC50 was 3.02 µM (active).

Q: What about the AC50 [1] of the same compound?
A: The AC50 was 0.393 µM (active).

Q: And the outcome [5]?
A: The outcome was “inactive”.

Q: For CC(C)=CC1C(C(=O)OCc2coc(Cc3ccccc3)c2)C1(C)C (stereo not drawn), which AC50 [1] is on record?
A: The AC50 was 7.04 µM (active).

Q: And the outcome (Caspase-1 (Homo sapiens))?
A: The outcome was “inactive”.

Q: And the AC50 [6]?
A: Its AC50 is 40.5 µM (active).

Q: What about the AC50 [4] of the same compound?
A: Its AC50 is 33.6 µM (active).

Q: For C=CCOC(=O)C(C)(C)OC(=O)c1cc(-n2c(=O)cc(C(F)(F)F)n(C)c2=O)ccc1Cl, which AC50 (rat CYP3A1, gene 25642) is on record?
A: Its AC50 is 0.595 µM (active).

Q: What about the AC50 [1] of the same compound?
A: Its AC50 is 0.407 µM (active).

Q: With COP(=S)(OC)Oc1ccc([N+](=O)[O-])c(C)c1 as the compound, how does the AC50 (rat CYP3A1, gene 25642) read?
A: The AC50 was 8.22 µM (active).

Q: What about the AC50 [1] of the same compound?
A: The AC50 was 4.29 µM (active).

Q: Which results are given for CCCCC(C#N)(Cn1cncn1)c1ccc(Cl)cc1 (stereo not drawn)?
A: AC50 (rat CYP3A1, gene 25642): 3.82 µM (active); AC50 [1]: 2.96 µM (active)

Q: CO/N=C(/C1=NOCCO1)c1ccccc1Oc1ncnc(Oc2ccccc2Cl)c1F was tested. Which AC50 (rat CYP3A1, gene 25642) did it give?
A: The AC50 was 0.705 µM (active).

Q: And the AC50 [1]?
A: Its AC50 is 1.18 µM (active).

Q: How did the AC50 (rat CYP3A1, gene 25642) turn out when CCN(CC)C(=O)C(C)Oc1cccc2ccccc12 (stereo not drawn) was run?
A: Its AC50 is 4.43 µM (active).

Q: And the AC50 [1]?
A: The AC50 was 5.34 µM (active).

Q: And the outcome (Caspase-1 (Homo sapiens))?
A: The outcome was “inactive”.

Q: What about the outcome [7] of the same compound?
A: The outcome was “inactive”.

Q: How did the AC50 (rat CYP3A1, gene 25642) turn out when CCCCC(O)(Cn1cncn1)c1ccc(Cl)cc1Cl (stereo not drawn) was run?
A: Its AC50 is 0.995 µM (active).

Q: What about the AC50 [1] of the same compound?
A: Its AC50 is 1.6 µM (active).

Q: What about the AC50 [8] of the same compound?
A: The AC50 was 9.08 µM (active).

Q: Which results are given for CCCCOCN(C(=O)CCl)c1c(CC)cccc1CC?
A: AC50 (rat CYP3A1, gene 25642): 10 µM (active); AC50 [6]: 9.39 µM (active)

Q: For CC(C)NC(=O)N1CC(=O)N(c2cc(Cl)cc(Cl)c2)C1=O, which AC50 (rat CYP3A1, gene 25642) is on record?
A: The AC50 was 2.27 µM (active).

Q: What about the outcome [3] of the same compound?
A: Its outcome is “inactive”.
